ChEMBL document CHEMBL1961873, “Compounds: GSK PKIS; Assays: Nanosyn kinase panel” (2012)

These compounds were tested on Mast/stem cell growth factor receptor Kit (Homo sapiens), P10721 [D816V]. Conditions: at 1 µM.
Chain of Mast/stem cell growth factor receptor Kit (Homo sapiens), P10721 [D816V] (P10721 whole entry D816V): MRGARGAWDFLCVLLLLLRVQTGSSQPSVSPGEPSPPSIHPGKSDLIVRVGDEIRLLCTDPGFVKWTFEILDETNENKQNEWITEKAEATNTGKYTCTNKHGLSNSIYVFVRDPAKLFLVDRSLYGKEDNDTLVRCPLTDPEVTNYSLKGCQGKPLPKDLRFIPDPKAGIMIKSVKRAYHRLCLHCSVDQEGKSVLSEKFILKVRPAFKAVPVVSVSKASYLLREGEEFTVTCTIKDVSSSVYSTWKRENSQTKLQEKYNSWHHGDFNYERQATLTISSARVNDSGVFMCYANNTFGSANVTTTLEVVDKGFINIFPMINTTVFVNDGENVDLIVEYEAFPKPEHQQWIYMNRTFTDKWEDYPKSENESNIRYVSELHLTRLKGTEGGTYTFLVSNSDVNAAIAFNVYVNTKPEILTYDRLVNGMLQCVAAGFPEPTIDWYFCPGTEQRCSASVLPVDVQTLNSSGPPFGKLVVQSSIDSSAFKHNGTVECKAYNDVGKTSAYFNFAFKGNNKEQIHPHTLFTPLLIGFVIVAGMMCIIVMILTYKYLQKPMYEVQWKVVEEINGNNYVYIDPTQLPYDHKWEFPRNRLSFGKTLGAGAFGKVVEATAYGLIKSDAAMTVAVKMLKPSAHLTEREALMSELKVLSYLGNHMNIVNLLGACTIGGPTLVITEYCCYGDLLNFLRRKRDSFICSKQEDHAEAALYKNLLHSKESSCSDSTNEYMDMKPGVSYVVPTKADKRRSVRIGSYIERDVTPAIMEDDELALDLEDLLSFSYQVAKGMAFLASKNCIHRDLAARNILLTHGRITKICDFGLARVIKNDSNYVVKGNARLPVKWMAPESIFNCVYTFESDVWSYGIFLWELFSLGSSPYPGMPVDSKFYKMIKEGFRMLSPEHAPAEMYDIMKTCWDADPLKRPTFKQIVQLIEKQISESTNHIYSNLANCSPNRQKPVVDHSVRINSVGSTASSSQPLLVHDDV

SMILES | inhibition [%]
CN1CCC(C(=O)Nc2n[nH]c3nnc(-c4ccccc4)cc23)CC1 | 3.19
COc1cc2ncn(-c3cc(OCc4ccccc4C(F)(F)F)c(C(N)=O)s3)c2cc1OC | 7.66
CCn1c(-c2nonc2N)nc2ccncc21 | -2.39
COc1cc2ncn(-c3cc(OCc4ccccc4Cl)c(C(N)=O)s3)c2cc1OC | -0.43
CC1=C(C(=O)Nc2ccc3[nH]ncc3c2)C(c2ccc(Cl)c(Cl)c2)CC(=O)N1 (stereo not drawn) | 1.14
CS(=O)(=O)CCN(CC#N)Cc1ccc(-c2ccc3ncnc(Nc4ccc(OCc5cccc(F)c5)c(Cl)c4)c3c2)o1 | 2.53
Nc1ncnc2occ(-c3ccc(NC(=O)Nc4cccc(C(F)(F)F)c4)cc3)c12 | 6.5
NC(=O)c1ccc(-c2nc(-c3ccccn3)c(-c3ccc4c(c3)OCO4)[nH]2)cc1 | 5.29
O=C1NC(=O)C(N2CCc3ccccc32)=C1c1ccc(Cl)cc1 | 2.43
O=C1NC(=O)C(c2ccc(Cl)cc2)=C1Nc1ccc(Cl)c(C(=O)O)c1 | -3.02
NC(=O)c1cccc(Nc2nccc(Nc3cccc4[nH]ncc34)n2)c1 | 14.6
CNC(=O)c1cncc(/C=C/c2c(Cl)cccc2Cl)c1 | 1.88
COc1ccc(-c2coc3ncnc(N)c23)cc1 | -0.06
Cc1nn(C)c2cc(N(C)c3ccnc(Nc4cccc(S(N)(=O)=O)c4)n3)ccc12 | 5.94
O=C1NC(=O)C(c2cccc(Cl)c2)=C1Nc1ccc(O)c(Cl)c1 | -6.88
O=C1Nc2ccc(C(=O)c3ccco3)cc2C1=Cc1cc(Cl)c(O)c(Cl)c1 | 0.61
NS(=O)(=O)c1ccc(N/N=C2\C(=O)Nc3ccc(C(=O)NCCc4c[nH]cn4)cc32)cc1 | 6.74

SMILES | inhibition [%]
Nc1nc(-c2ccc3c(c2)C(=Cc2cc(Br)c(O)c(Br)c2)C(=O)N3)cs1 | -1.02
O=C(Nc1n[nH]c2nc(-c3ccco3)c(Br)cc12)C1CC1 | -1.99
Cn1cc(C=C2C(=O)Nc3cccnc32)c2ccccc21 | 5.81
CC1=C(C(=O)Nc2ccc3[nH]ncc3c2)C(c2ccc(F)cc2)NC(=O)N1 (stereo not drawn) | 1.15
CCn1c(-c2nonc2N)nc2c(N3CCCC3)nccc21 | -0.65
COc1cc2c(cc1Nc1nc(N3CCc4ccccc43)c3cc[nH]c3n1)N(C(=O)CN(C)C)CC2 | 5.06
Cc1cccc(-c2n[nH]cc2-c2ccc3ncccc3n2)n1 | 18
CCc1cccc(NC(=O)Nc2ccc(Oc3ccc4nc(NC(=O)OC)[nH]c4c3)cc2)c1 | 0
COc1ccc(-c2nn3ncccc3c2-c2ccnc(Nc3ccc(Cl)c(C(F)(F)F)c3)n2)cc1 | 4.92
Nc1ncnc2occ(-c3ccc(NC(=O)Nc4cc(C(F)(F)F)cc(C(F)(F)F)c4)cc3)c12 | 10.8
CCn1c(-c2nonc2N)nc2cncc(C(=O)N3CC[C@H](N)C3)c21 | 5.73
COC(=O)Nc1nc2cc(Oc3ccc(NC(=O)Nc4cccc(C(=O)O)c4)cc3)ccc2[nH]1 | 3.73
[O-][S+]1CCN(Cc2ccc(-c3ccc4ncnc(Nc5ccc(OCc6ccccc6)c(F)c5)c4c3)o2)CC1 | -1.53
COc1cc(C=NNc2ncnc3c2cnn3-c2ccccc2)ccc1O | 8.84
NCc1ccc(-c2nc(-c3ccc(Cl)c(O)c3)c(-c3ccncc3)[nH]2)cc1 | 5.11
Cc1nnc(-c2ccc(C)c(-c3ccc(C(=O)Nc4cccc(C#N)c4)cc3)c2)o1 | 2.02
CCn1c(-c2nonc2N)nc2c(C#CC(C)(C)O)nc(OC[C@@H](N)c3ccccc3)cc21 | 1.93

The compounds below were run on Mast/stem cell growth factor receptor Kit (Homo sapiens), P10721 [T670I]. Conditions: at 0.1 µM.
Chain of Mast/stem cell growth factor receptor Kit (Homo sapiens), P10721 [T670I] (P10721 whole entry T670I): as the sequence (P10721 whole entry D816V) above, with T670I, V816D counted along it

SMILES | inhibition [%]
CN1CCC(C(=O)Nc2n[nH]c3nnc(-c4ccccc4)cc23)CC1 | 4.77
COc1cc2ncn(-c3cc(OCc4ccccc4C(F)(F)F)c(C(N)=O)s3)c2cc1OC | 3.55
CCn1c(-c2nonc2N)nc2ccncc21 | 0.62
COc1cc2ncn(-c3cc(OCc4ccccc4Cl)c(C(N)=O)s3)c2cc1OC | 2.57
CC1=C(C(=O)Nc2ccc3[nH]ncc3c2)C(c2ccc(Cl)c(Cl)c2)CC(=O)N1 (stereo not drawn) | 0.21
CS(=O)(=O)CCN(CC#N)Cc1ccc(-c2ccc3ncnc(Nc4ccc(OCc5cccc(F)c5)c(Cl)c4)c3c2)o1 | 2.04
Nc1ncnc2occ(-c3ccc(NC(=O)Nc4cccc(C(F)(F)F)c4)cc3)c12 | 72.5
NC(=O)c1ccc(-c2nc(-c3ccccn3)c(-c3ccc4c(c3)OCO4)[nH]2)cc1 | 0.05
O=C1NC(=O)C(N2CCc3ccccc32)=C1c1ccc(Cl)cc1 | 3.14
O=C1NC(=O)C(c2ccc(Cl)cc2)=C1Nc1ccc(Cl)c(C(=O)O)c1 | -0.88
NC(=O)c1cccc(Nc2nccc(Nc3cccc4[nH]ncc34)n2)c1 | -2.9
CNC(=O)c1cncc(/C=C/c2c(Cl)cccc2Cl)c1 | 0.36
COc1ccc(-c2coc3ncnc(N)c23)cc1 | 3.49
Cc1nn(C)c2cc(N(C)c3ccnc(Nc4cccc(S(N)(=O)=O)c4)n3)ccc12 | 5.8
O=C1NC(=O)C(c2cccc(Cl)c2)=C1Nc1ccc(O)c(Cl)c1 | -1.24
O=C1Nc2ccc(C(=O)c3ccco3)cc2C1=Cc1cc(Cl)c(O)c(Cl)c1 | 2.58
NS(=O)(=O)c1ccc(N/N=C2\C(=O)Nc3ccc(C(=O)NCCc4c[nH]cn4)cc32)cc1 | 3.65

SMILES | inhibition [%]
Nc1nc(-c2ccc3c(c2)C(=Cc2cc(Br)c(O)c(Br)c2)C(=O)N3)cs1 | -2.39
O=C(Nc1n[nH]c2nc(-c3ccco3)c(Br)cc12)C1CC1 | 2.25
Cn1cc(C=C2C(=O)Nc3cccnc32)c2ccccc21 | 2.37
CC1=C(C(=O)Nc2ccc3[nH]ncc3c2)C(c2ccc(F)cc2)NC(=O)N1 (stereo not drawn) | 1.53
CCn1c(-c2nonc2N)nc2c(N3CCCC3)nccc21 | -1.62
COc1cc2c(cc1Nc1nc(N3CCc4ccccc43)c3cc[nH]c3n1)N(C(=O)CN(C)C)CC2 | 1.21
Cc1cccc(-c2n[nH]cc2-c2ccc3ncccc3n2)n1 | -0.33
CCc1cccc(NC(=O)Nc2ccc(Oc3ccc4nc(NC(=O)OC)[nH]c4c3)cc2)c1 | 58.6
COc1ccc(-c2nn3ncccc3c2-c2ccnc(Nc3ccc(Cl)c(C(F)(F)F)c3)n2)cc1 | -0.64
Nc1ncnc2occ(-c3ccc(NC(=O)Nc4cc(C(F)(F)F)cc(C(F)(F)F)c4)cc3)c12 | 22
CCn1c(-c2nonc2N)nc2cncc(C(=O)N3CC[C@H](N)C3)c21 | 3.35
COC(=O)Nc1nc2cc(Oc3ccc(NC(=O)Nc4cccc(C(=O)O)c4)cc3)ccc2[nH]1 | -0.34
[O-][S+]1CCN(Cc2ccc(-c3ccc4ncnc(Nc5ccc(OCc6ccccc6)c(F)c5)c4c3)o2)CC1 | 0.34
COc1cc(C=NNc2ncnc3c2cnn3-c2ccccc2)ccc1O | 4.5
NCc1ccc(-c2nc(-c3ccc(Cl)c(O)c3)c(-c3ccncc3)[nH]2)cc1 | -0.4
Cc1nnc(-c2ccc(C)c(-c3ccc(C(=O)Nc4cccc(C#N)c4)cc3)c2)o1 | 0.85
CCn1c(-c2nonc2N)nc2c(C#CC(C)(C)O)nc(OC[C@@H](N)c3ccccc3)cc21 | -1.49
